In all, about 63,000 compounds went through this assay and about 1,100 (1.7%) were called active. This is one part of a sample in which actives are shown more often than they occur. Measured potencies and affinities stand elsewhere. Unmarked numbers belong to inactive results.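 The calls were made as follows: active = compounds whose percent cytotoxicity in the single-dose primary screen, scaled between solvent and toxic-drug controls, exceeds 50; inactive = the rest.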
Experiment: viability loss of HPDE-C7K cells – cell-based, fluorescence, HTS, primary screen (AID 431);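 also: 0% = DMSO solvent wells and 100% = doxorubicin-treated wells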
Conditions: HPDE-C7K KRASV12 cells, Alamar Blue viability, 48 h; at 10 µM; hits give high values
In the case of `N#C/C(=C(/O)CN1CCOCC1)c1nc2ccccc2s1`, the cytotoxicity is reported as 3%. With `CCN1CCN(c2ncc3c(n2)CC(c2cc(OC)c(OC)c(OC)c2)CC3=O)CC1` (centres undefined) the cytotoxicity was 62.1% (active). `CC(C)(C)c1cc(C(=S)N2CCN(CCO)CC2)cc(C(C)(C)C)c1O` gave a cytotoxicity of -13.9%. Compound `Cc1nc2ccccc2c(=O)n1/N=C/c1ccc(O)cc1` has a cytotoxicity of 24.4%. Work on `Cc1cc(-c2ccccc2)c(C#N)c(SCC(N)=O)n1` yielded a cytotoxicity of 0.4%. For `CC(=O)NC1CSCC1OC(C)=O` (centres undefined), the cytotoxicity was -14.9%. In the case of `Clc1ccc(SCCn2ccnc2)cc1`, the cytotoxicity is reported as -7.6%. `Cc1cc(C)n(-c2nc3nonc3nc2-n2nc(C)cc2C)n1` gave a cytotoxicity of -2.4%. With `N=c1c(C(=O)NC2CCCC2)cc2c(=O)n3ccccc3nc2n1CCN1CCOCC1` the cytotoxicity was -8.1%. With `Clc1ccc(-c2noc(CN3CCCC3)n2)cc1` the cytotoxicity was -4.3%. With `COCCN(CCOC)S(=O)(=O)c1ccc(C(=O)Nc2nnc(C)o2)cc1` the cytotoxicity was -7.3%. `CC[C@@H](C)[C@H](NC(=O)C1CCN(C(=O)[C@@H](NS(=O)(=O)c2ccc(C)cc2)C(C)C)CC1)C(=O)O` gave a cytotoxicity of -19.2%. In the case of `CCOc1ccccc1NC(=O)CN(c1ccc(OC)cc1)S(=O)(=O)c1c(C)noc1C`, the cytotoxicity is reported as 52.8% (active). In the case of `CC1Cc2cc(C3(O)C(=O)c4ccccc4C3=O)ccc2N1` (centres undefined), the cytotoxicity is reported as -0.9%. `COc1ccc(C2CC(=O)C3=C(C2)NC(C)=C(C#N)C3c2ccc(N(C)C)cc2)cc1` (centres undefined) showed a cytotoxicity of -3.8%. `CCn1c(=N)c(C(=O)NCc2cccnc2)cc2c(=O)n3cccc(C)c3nc21` showed a cytotoxicity of 1.8%. `CCOC(=O)N1CCN(c2ncnc3c2[nH]c2ccc(OC)cc23)CC1` showed a cytotoxicity of 18.4%. For `Cc1ccc(S(=O)(=O)NCC(=O)OCC(=O)c2cccs2)cc1`, the cytotoxicity was 4.8%. `Cc1nn(-c2cccc(C(F)(F)F)c2)c(Cl)c1/C=N/n1cnnc1` gave a cytotoxicity of 3.5%. With `Cc1cc(=O)[nH]c(SCC(=O)N2CCN(C(c3ccccc3)c3ccccc3)CC2)n1` the cytotoxicity was -3.1%. Work on `O=C1c2[nH]nc(-c3ccccc3O)c2C(c2cccc(Cl)c2)N1CC1CCCO1` (centres undefined) yielded a cytotoxicity of 38.2%. With `COc1ccc(-c2csc3ncnc(NCCN4CCOCC4)c23)cc1` the cytotoxicity was 25.8%. With `COc1cccc(NC(=O)Cn2nnc(-c3ccccc3N)n2)c1` the cytotoxicity was 6.3%. Work on `O=C(NCc1ccncc1)c1ccc(Br)o1` yielded a cytotoxicity of -21.6%. `COC(=O)CN(c1ccc(F)cc1)S(=O)(=O)c1ccccc1` gave a cytotoxicity of -5.6%. With `OC(COc1ccc(Cl)c2ccccc12)CN1CCN(c2ccccn2)CC1` (centres undefined) the cytotoxicity was 18.3%. `C=CCn1c(SCC(=O)NC(=O)NCc2ccco2)nc2sc(C)c(C)c2c1=O` showed a cytotoxicity of 4.8%. With `C=CCc1c(C)c(C#N)c2nc3ccccc3n2c1NCCN(C)C` the cytotoxicity was 5.5%. `CCOC(=O)c1nc(-c2ccc3c(c2)OCO3)[nH]c1C` showed a cytotoxicity of 5.4%. In the case of `COc1ccc(S(=O)(=O)n2nc(OC(=O)c3c(-c4ccccc4Cl)noc3C)cc2N)cc1`, the cytotoxicity is reported as 51.1% (active). For `COc1ccc(NC(=O)N2CCCC(c3nc(-c4ccc(C(C)C)cc4)no3)C2)cc1` (centres undefined), the cytotoxicity was 65.6% (active). `COc1cccc(NC(=O)CSC2=C(C#N)C(c3ccco3)C3=C(CCCC3=O)N2)c1` (centres undefined) showed a cytotoxicity of 15.3%. For `Clc1ccc(C2=Nn3c(nnc3-c3n[nH]c4c3CCC4)SC2)cc1`, the cytotoxicity was 25.9%. With `CCOc1ccc(N2C(=O)c3ccc(C(=O)OCc4c(C)noc4C)cc3C2=O)cc1` the cytotoxicity was -4.2%. In the case of `O=C1CNC(=O)/C1=C\N1CCCCC1`, the cytotoxicity is reported as -3.5%. For `COc1ccc(-c2nc3c(c(=O)n(C)c(=O)n3C)n2CC2CC(c3ccccc3)=NO2)cc1OC` (centres undefined), the cytotoxicity was 53.3% (active). With `COc1ccc(S(=O)(=O)Cc2ccc(C(=O)N3CCN(c4cccc(C)c4C)CC3)o2)cc1` the cytotoxicity was 48.2%. Compound `Cc1ccc(S(=O)(=O)C(C#N)c2nc3ccccc3nc2N2CCC(C)CC2)cc1` (centres undefined) has a cytotoxicity of 30.1%. `CCOC(=O)Cc1nn2c(=O)cc(C)nc2s1` gave a cytotoxicity of -0.8%. Compound `COc1cc(OC)cc(-c2nnc(Nc3nc4c(F)cccc4s3)o2)c1` has a cytotoxicity of 5.5%. With `Cc1cccc(NC(=O)c2cc3c(n(-c4ccccc4)c2=O)CCCC3=O)n1` the cytotoxicity was 20%. With `COc1ccc(C(=O)CSc2nnc(-c3cc4ccccc4cc3O)n2Cc2ccco2)cc1` the cytotoxicity was 66.1% (active). In the case of `COc1ccc(-c2noc(COc3ccccc3OC)n2)cc1OC`, the cytotoxicity is reported as -10.5%. `COC(=O)c1ccccc1NC(=O)CN1CCC(n2nnc3cc(C)ccc32)CC1` showed a cytotoxicity of 7.1%. Compound `Cc1nc(NC(=O)c2oc3ccccc3c2C)sc1C(=O)N(C)C` has a cytotoxicity of 12.9%. Work on `CCCc1cc(=O)[nH]c(SCC(=O)Nc2ccc(OC(F)F)cc2)n1` yielded a cytotoxicity of -7.3%. For `Cc1nc(NS(=O)(=O)c2cccs2)c2c3c(sc2n1)CCC3`, the cytotoxicity was 10.8%. With `O=C(c1ccncc1)c1ccc(Br)cc1` the cytotoxicity was 1.4%. `CCOc1ccccc1NC(=O)N1CCCC1C(=O)Nc1ccc(NC(C)=O)cc1` (centres undefined) gave a cytotoxicity of -3.3%. With `Cc1ccc(S(=O)(=O)N(C)CCCC(=O)NCc2ccc3c(c2)OCO3)cc1` the cytotoxicity was -7.5%. With `COC(=O)c1ccc(C)c(NS(=O)(=O)c2ccc(NC(C)=O)cc2)c1` the cytotoxicity was 4.5%. `COC(=O)Cn1c(CN2CCN(c3ccc(F)cc3)CC2)nc2c1c(=O)n(C)c(=O)n2C` gave a cytotoxicity of 0.6%. Compound `CC(=O)C1=C(C)N=c2s/c(=C/c3ccc4c(c3)OCO4)c(=O)n2C1c1ccc(N(C)C)cc1` (centres undefined) has a cytotoxicity of -0.2%. `COc1ccc(NC(=O)CSc2nnc(-c3ccccc3C)n2N)cc1OC` gave a cytotoxicity of -2.1%. `COC(=O)COc1ccc(S(=O)(=O)NCCC2=CCCCC2)cc1` gave a cytotoxicity of -11.9%. In the case of `CC1C(=O)C(C)C(c2ccc3c(c2)OCO3)NC1c1ccc2c(c1)OCO2` (centres undefined), the cytotoxicity is reported as 1.3%. In the case of `N#Cc1nc(-c2ccc(F)cc2)oc1NCc1ccccc1`, the cytotoxicity is reported as -1.5%. For `N#Cc1c(/N=C/c2ccco2)oc(-c2ccccc2)c1-c1ccccc1`, the cytotoxicity was 78.7% (active). `O=C(NCc1ccccc1)c1cccc(NC(=O)c2ccco2)c1` showed a cytotoxicity of 35.4%. For `COC(=O)C1=C(C)NC(=O)CC1c1cccc(Cl)c1Cl` (centres undefined), the cytotoxicity was -0.8%. `O=C(COc1ccccc1)Nc1nnc(-c2ccccc2)o1` gave a cytotoxicity of -10.7%. For `COc1cccc(-c2nnc(NC(=O)c3ccc(S(=O)(=O)N(CC(C)C)CC(C)C)cc3)o2)c1`, the cytotoxicity was 55.5% (active). For `NC1=NC2(CCCCC2)n2c(nc3ccccc32)N1`, the cytotoxicity was 19%. In the case of `Cn1nccc1/C=C(/C#N)S(=O)(=O)c1ccccc1`, the cytotoxicity is reported as -21.9%. Compound `c1ccc(N(c2ccccc2)c2nc(N3CCCC3)nc(-n3ccnc3)n2)cc1` has a cytotoxicity of 1.4%. Compound `Cn1c(N)c(C(=O)NCc2ccccc2)sc1=S` has a cytotoxicity of -2%. With `CCOC(=O)C1CCN(c2c(NCCN3CCCCC3C)c(=O)c2=O)CC1` (centres undefined) the cytotoxicity was 2.6%. Compound `CCN(CC)C(=O)Oc1ccc2c(=O)c(-c3ccccc3)coc2c1` has a cytotoxicity of -28%. With `CCOC(=O)CN(C(=O)CSc1nnc(-c2ccc(OC)c(OC)c2)o1)c1ccc(F)cc1` the cytotoxicity was -21.9%. In the case of `Clc1ccc2[nH]c3c(NCC4CCCO4)ncnc3c2c1` (centres undefined), the cytotoxicity is reported as 57.6% (active). `COC(=O)Cc1cc(=O)n(-c2nc3ccccc3[nH]2)[nH]1` showed a cytotoxicity of 4.2%. With `Cc1cc(C(=O)OCC(=O)c2c(N)n(C)c(=O)n(C)c2=O)c(C)n1-c1ccccc1` the cytotoxicity was 1.3%. Work on `Cc1c(-c2nc(N)nc(Nc3ccc(F)cc3)n2)oc2ccccc12` yielded a cytotoxicity of 12%. With `O=S(=O)(c1ccc(Nc2ccc3c(c2)OCO3)nc1)N1CCOCC1` the cytotoxicity was -0.1%. With `COc1cccc(C(=O)c2sc(NC(C)C)nc2N)c1` the cytotoxicity was 72.7% (active). In the case of `C=CCN1C(c2ccccc2)=CS/C1=C(\C#N)c1nnc2n1CCCCC2`, the cytotoxicity is reported as -0.6%. `CCCC(C(=O)NCc1ccc(OC)cc1)N(Cc1ccco1)C(=O)c1snc(C(N)=O)c1N` (centres undefined) showed a cytotoxicity of -4%. `CC1(C)Cc2c(sc3c2c(=N)n(Cc2ccco2)c(=O)n3CC(=O)Nc2ccccc2)CO1` gave a cytotoxicity of 8.6%. With `COc1ccc(C)cc1NC(=O)c1ccc(S(=O)(=O)N2CCOCC2)cc1` the cytotoxicity was -1.3%. For `CCc1nnc(NC(=O)c2ccc(COc3ccc(C)cc3)o2)s1`, the cytotoxicity was -2.5%. For `CCOc1ccccc1OCC(=O)Nc1ccc(S(=O)(=O)N(C)C)cc1`, the cytotoxicity was 3.1%. `CCCc1nnc(NC(=O)c2c(O)c3cccc4c3n(c2=O)CCC4)s1` showed a cytotoxicity of 7.3%. With `Cc1cc(C)c(C#N)c(Nc2ccc3c(c2)OCCO3)n1` the cytotoxicity was 11.2%. For `COc1ccc(-c2noc(CN(C)S(=O)(=O)c3ccc(Cl)cc3)n2)cc1OC`, the cytotoxicity was 27.5%. Work on `Cc1ccc(C(=O)c2coc3ccc(O)c(CN4CCN(C)CC4)c23)cc1` yielded a cytotoxicity of -9%. For `CSCCOC(=O)c1[nH]c2c(c1C)C(=O)CC(c1ccco1)C2` (centres undefined), the cytotoxicity was 59.3% (active). With `COc1ccc(-c2oc3ncn4nc(COc5ccccc5)nc4c3c2-c2ccc(OC)cc2)cc1` the cytotoxicity was 57.9% (active). `C=C(c1ccc(O)cc1)c1ccc(O)cc1` showed a cytotoxicity of 12.5%. Work on `CC1(N2CCOCC2)CC2(O)C(=[N+]1[O-])CCc1nonc12` (centres undefined) yielded a cytotoxicity of 17.7%. For `COc1cc(C2C(C#N)=C(C)NC3=C2C(=O)CC(C)(C)C3)ccc1O` (centres undefined), the cytotoxicity was -10.6%. With `Cc1ccc(-c2c(C)c(-c3ccc(F)cc3)nc(N)c2C#N)o1` the cytotoxicity was 19.3%. `CCC(=O)c1ccccc1OCCCN1C(=O)NC(C)(C)C1=O` showed a cytotoxicity of 21%. `CCOC(=O)C1CCCN(Cc2ccccc2F)C1` (centres undefined) showed a cytotoxicity of 4.8%. Compound `CC(C)(C)C1CCc2onc(C(=O)NCc3ccc(F)cc3)c2C1` (centres undefined) has a cytotoxicity of -7%.

— PubChem BioAssay AID431 (Sanford-Burnham Center for Chemical Genomics, 2006)
